Laboratory results published in PubChem BioAssay AID2499 (National Center for Advancing Translational Sciences (NCATS), 2010).
Inconclusive results are not listed. The source made the active and inactive calls. The call rests on the fitted dose curve; in most records, active means well fitted inhibition curve with a large enough effect; inconclusive means small, poorly fitted or top-dose-only effect; inactive means flat fitted curve, though single readings scatter.

target: Galactokinase (Homo sapiens) (UniProt P51570); assay: Confirmation Assay for Inhibitors of Human Galactokinase (GALK): probe SAR; conditions: purified GALK, Kinase-Glo ATP depletion luminescence; series mostly up to 115 µM
Source text: NIH Molecular Libraries Probe Production Centers Network [MLPCN] NIH Chemical Genomics Center [NCGC] MLPCN Grant: R03 MH085689-01 Assay Submitter (PI): Kent Lai (University of Utah School of Medicine, 50 N Mario Capecchi Drive, Salt Lake City, UT 84132) NCGC Assay Overview Inherited deficiency of galactose-1-phosphate uridyltransferase (GALT) can result in a potentially lethal disorder called Classic Galactosemia (OMIM 230400). Several lines of evidence indicate that an elevated level of galactose-1-phosphate (gal-1-p), the product of galactokinase (GALK), is a major, if not sole, pathogenic mechanism in patients with classic galactosemia. Therefore, finding inhibitors of GALK is a potential novel therapy for this inherent metabolic disease and is the long term goal of this project. Active compounds observed in the qHTS GALK assay (AID: 1868) were cherry picked and re-screened for validation. GALK (provided by Kent Lai) was assayed using ATP and D-(+)-Galactose (Sigma-Aldrich cat# G0750) as substrates. Promega Kinase-Glo Plus (cat# V3774) technology was used to detect the residual ATP following kinetic reaction. Briefly, the Kinase-Glo Plus contains Ultra-Glo [1] luciferase and D-luciferin which generates a bioluminescence signal from the remaining ATP. Kinase reactions with and without GALK were used as negative and positive controls together with Protein Tyrosine Phosphatase CD45 inhibitor (EMD Bioscience cat# 540215) which is shown to inhibit GALK activity.
NCGC Assay Protocol Summary: Three uL/well of ATP-buffer solution (35 uM ATP, 20mM HEPES pH8.0, 5 mM MgCl2, 60 mM NaCl, 1 mM DTT, 0.01% BSA final concentration) was dispensed into 1536-well, assay plates (Greiner, solid white medium-binding plates) with Aurora Discovery BioRAPTR Flying Reagent Dispenser (FRD; Beckton-Dickenson). Compound and control solution (23 nL) was transferred to the assay plate using the Kalypsys 1536-pin tool apparatus. One uL/well GALK-galactose solution (5 nM GALK, 100 uM galactose, 20 mM HEPES pH8.0, 5 mM MgCl2, 60 mM NaCl, 1 mM DTT, 0.01% BSA final concentration) was then added using the FRD yielding a total kinase reaction volume of 4 uL/ well. After 1 hour of room temperature incubation, 4 uL Kinase-Glo Plus reagent was added for a final assay volume of 8 uL/well. Luminescence was detected with the ViewLux plate reader (Perkin Elmer, Waltham, MA) after 2 min incubation using a 1 sec exposure time and 2x binning.

Sequence of Galactokinase (Homo sapiens) (P51570 whole entry, looked up): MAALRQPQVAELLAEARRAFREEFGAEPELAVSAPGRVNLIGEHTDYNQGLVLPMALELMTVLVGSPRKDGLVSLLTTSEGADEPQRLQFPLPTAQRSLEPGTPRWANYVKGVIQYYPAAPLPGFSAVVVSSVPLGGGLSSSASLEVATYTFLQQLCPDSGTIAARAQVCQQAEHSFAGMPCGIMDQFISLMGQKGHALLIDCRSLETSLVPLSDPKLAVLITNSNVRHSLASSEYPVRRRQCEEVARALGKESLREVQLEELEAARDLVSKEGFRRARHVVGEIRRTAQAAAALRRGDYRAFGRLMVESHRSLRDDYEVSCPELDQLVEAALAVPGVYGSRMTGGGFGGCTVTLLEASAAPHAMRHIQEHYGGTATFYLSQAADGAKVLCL

Structure (SMILES) | Potency
Cn1c(NC2=NC3(CCCC3)C3=C(CCCC3=O)N2)nc2ccccc21 | inactive
O=C1CCC2=C1C1(CCCC1)N=C(Nc1nc3ccccc3o1)N2 | 11.9 µM (active)
CC1CCC2(C1)N=C(Nc1nc3ccccc3o1)NC1=C2C(=O)CCC1 (centres undefined) | 11.9 µM (active)
O=C1CCC2=C1C(c1ccccc1Cl)N=C(Nc1nc3ccccc3o1)N2 (centres undefined) | 11.9 µM (active)
O=C1CCCC2=C1C1(CCSC1)N=C(Nc1nc3ccccc3o1)N2 (centres undefined) | 2.66 µM (active)
Cc1nc(Nc2nc3ccccc3o2)nc2c1C(=O)CC(C)(C)C2 | inactive
CC1(C)CC(=O)C2=C(C1)NC(Nc1nc3ccccc3o1)=NC21CCCC1 | 6.68 µM (active)
Cc1ccc(C2N=C(Nc3nc4ccccc4o3)NC3=C2C(=O)CC(C)(C)C3)cc1 (centres undefined) | inactive
O=C1CCCC2=C1C1(CCSCC1)N=C(Nc1nc3ccccc3o1)N2 | 1.06 µM (active)
O=C1CCCC2=C1C1(CCS(=O)(=O)C1)N=C(Nc1nc3ccccc3o1)N2 (centres undefined) | 6.68 µM (active)
COc1cccc(C2N=C(Nc3nc4ccccc4o3)NC3=C2C(=O)CC(C)(C)C3)c1 (centres undefined) | 37.5 µM (active)
O=C1CCCC2=C1[C@@]1(CCC(c3ccccc3)C1)N=C(Nc1nc3ccccc3o1)N2 (some centres undefined) | inactive
CC1(C)CC(=O)C2=C(C1)NC(Nc1nc3ccccc3o1)=NC2c1cccc(O)c1 (centres undefined) | 21.1 µM (active)
O=C1CCCC2=C1C(c1ccc(Cl)cc1)N=C(Nc1nc3ccccc3o1)N2 (centres undefined) | inactive
O=C1CCCC2=C1C1(CCCC1)N=C(Nc1nc3cc(Br)ccc3o1)N2 | 7.49 µM (active)
CC1(C)N=C(Nc2nc3ccccc3o2)NC2=C1C(=O)CCC2 | 47.3 µM (active)
O=C1CCCC2=C1C1(CCCCC1)N=C(Nc1nc3ccccc3o1)N2 | 13.3 µM (active)
CC1(C)CC(=O)C2=C(C1)NC(Nc1nc3ccccc3o1)=NC2c1cccc(F)c1 (centres undefined) | inactive
O=C1CCCC2=C1C1(CCCC1)N=C(Nc1nc3cc4ccccc4cc3o1)N2 | inactive
O=C1CCCC2=C1C1(CCC1)N=C(Nc1nc3ccccc3o1)N2 | 18.8 µM (active)
O=C1CCCC2=C1C1(CCCC1)N=C(Nc1nc3ccccc3n1Cc1ccccc1)N2 | inactive
O=C1CCCC2=C1C1(CCCC1)N=C(Nc1nc3cc(Cl)ccc3o1)N2 | 6.68 µM (active)
O=C1CC(c2ccccc2)CC2=C1C1(CCCCC1)N=C(Nc1nc3ccccc3o1)N2 (centres undefined) | inactive
COc1ccc(C2N=C(Nc3nc4ccccc4o3)NC3=C2C(=O)CC(C)(C)C3)cc1 (centres undefined) | inactive
CCC1CCC2(C1)N=C(Nc1nc3ccccc3o1)NC1=C2C(=O)CCC1 (centres undefined) | inactive
Cc1ccc2oc(NC3=NC4(CCCC4)C4=C(CCCC4=O)N3)nc2c1 | 5.95 µM (active)
O=C1CCCC2=C1C(c1ccccc1Cl)N=C(Nc1nc3ccccc3o1)N2 (centres undefined) | 0.595 µM (active)
COc1ccccc1C1N=C(Nc2nc3ccccc3o2)NC2=C1C(=O)CC(C)(C)C2 (centres undefined) | inactive
CC1(C)CC(=O)C2=C(C1)NC(Nc1nc3ccccc3o1)=NC2c1ccccc1Cl (centres undefined) | 8.41 µM (active)
